# Screening data (PubChem)
# A selection: hits, their analogues and other compounds. The true share with any hit is near 12%.
# BAZ2B inh – blocks human BAZ2B; actives 4.4% (n = 360,000); AlphaScreen BAZ2B-H3K14Ac peptide displacement; Potency, µM (highest dose often 114 µM), without a hit: top-dose activity change, negative = inhibition, hits mostly inhibitors; AID 504333; Q9UIF8; note: % is set by controls: 0 for no effect and ±100 for the full control effect; nearly all actives have a fitted effect of over 60% in size
# Target sequence (Q9UIF8 whole entry, looked up): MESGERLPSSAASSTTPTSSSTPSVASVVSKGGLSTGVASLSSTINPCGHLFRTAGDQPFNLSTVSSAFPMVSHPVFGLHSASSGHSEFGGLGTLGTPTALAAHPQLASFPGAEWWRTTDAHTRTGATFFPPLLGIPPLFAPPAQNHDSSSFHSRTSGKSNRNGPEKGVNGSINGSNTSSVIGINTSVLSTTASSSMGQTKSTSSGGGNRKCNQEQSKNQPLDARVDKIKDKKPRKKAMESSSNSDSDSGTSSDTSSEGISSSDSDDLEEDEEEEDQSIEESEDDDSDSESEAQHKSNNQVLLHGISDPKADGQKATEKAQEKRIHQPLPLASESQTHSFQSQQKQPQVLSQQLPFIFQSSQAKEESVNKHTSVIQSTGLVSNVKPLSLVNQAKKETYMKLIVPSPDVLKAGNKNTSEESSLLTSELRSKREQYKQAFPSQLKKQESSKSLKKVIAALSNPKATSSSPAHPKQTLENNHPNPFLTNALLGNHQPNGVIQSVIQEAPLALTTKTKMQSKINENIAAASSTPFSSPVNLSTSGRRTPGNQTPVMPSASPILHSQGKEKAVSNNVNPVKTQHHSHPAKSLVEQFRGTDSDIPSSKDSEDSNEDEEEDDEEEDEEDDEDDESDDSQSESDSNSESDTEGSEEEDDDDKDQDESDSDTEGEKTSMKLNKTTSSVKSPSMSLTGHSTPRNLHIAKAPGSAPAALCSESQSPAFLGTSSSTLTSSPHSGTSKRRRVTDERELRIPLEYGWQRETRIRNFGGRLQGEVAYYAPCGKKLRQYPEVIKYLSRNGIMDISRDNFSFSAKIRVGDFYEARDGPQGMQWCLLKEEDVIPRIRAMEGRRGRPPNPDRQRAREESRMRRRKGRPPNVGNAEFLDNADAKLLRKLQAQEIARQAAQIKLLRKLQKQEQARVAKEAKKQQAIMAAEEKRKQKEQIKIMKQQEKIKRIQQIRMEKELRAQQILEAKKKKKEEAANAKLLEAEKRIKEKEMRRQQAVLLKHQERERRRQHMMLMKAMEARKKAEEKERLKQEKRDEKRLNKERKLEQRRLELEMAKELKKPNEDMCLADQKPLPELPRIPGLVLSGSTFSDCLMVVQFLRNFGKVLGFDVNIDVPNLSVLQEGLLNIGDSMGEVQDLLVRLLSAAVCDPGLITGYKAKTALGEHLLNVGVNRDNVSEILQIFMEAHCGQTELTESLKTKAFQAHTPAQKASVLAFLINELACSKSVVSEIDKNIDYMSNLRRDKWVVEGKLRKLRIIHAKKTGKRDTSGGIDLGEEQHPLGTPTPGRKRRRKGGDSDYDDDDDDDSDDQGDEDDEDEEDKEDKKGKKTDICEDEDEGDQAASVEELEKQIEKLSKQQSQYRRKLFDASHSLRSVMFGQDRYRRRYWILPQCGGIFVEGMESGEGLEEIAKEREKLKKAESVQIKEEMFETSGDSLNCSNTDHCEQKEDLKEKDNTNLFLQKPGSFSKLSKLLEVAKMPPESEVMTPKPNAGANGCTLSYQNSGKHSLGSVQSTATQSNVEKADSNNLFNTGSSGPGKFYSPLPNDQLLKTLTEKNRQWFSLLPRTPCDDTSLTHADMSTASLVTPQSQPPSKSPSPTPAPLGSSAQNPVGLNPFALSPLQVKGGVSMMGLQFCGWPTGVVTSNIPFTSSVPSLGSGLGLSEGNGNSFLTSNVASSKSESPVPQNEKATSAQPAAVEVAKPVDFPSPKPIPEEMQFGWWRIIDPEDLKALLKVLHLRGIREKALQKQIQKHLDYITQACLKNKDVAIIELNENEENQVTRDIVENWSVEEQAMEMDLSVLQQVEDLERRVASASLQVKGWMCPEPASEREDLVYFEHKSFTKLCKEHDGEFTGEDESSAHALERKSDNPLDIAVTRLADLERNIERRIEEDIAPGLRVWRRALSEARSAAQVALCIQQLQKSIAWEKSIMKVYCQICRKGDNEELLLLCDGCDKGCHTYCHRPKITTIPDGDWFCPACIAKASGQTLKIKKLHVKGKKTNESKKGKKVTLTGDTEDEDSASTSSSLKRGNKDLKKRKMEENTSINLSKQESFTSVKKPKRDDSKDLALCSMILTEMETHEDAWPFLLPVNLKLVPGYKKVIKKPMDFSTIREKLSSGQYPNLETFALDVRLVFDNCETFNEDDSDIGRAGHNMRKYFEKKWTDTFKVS
#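 Compounds, titrated to a top concentration of 110 uM, were incubated 30 min at room temperature with preformed BAZ2B/acetyl-K14 H3 peptide complex (50 nM each). Proximity signal was measured by AlphaScreen after 20 min with beads.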
# G9a inh – blocks human histone lysine methyltransferase G9a | Q96KQ7 | G9a H3K9 monomethylation, AlphaScreen, 2 h | Potency, µM (top dose mostly 102 µM), for inactives: top-dose activity, negative = inhibition, hits mostly inhibitors | actives 8.8% (n = 350,000); note: % is set by controls: 0 for no effect and ±100 for the full control effect; nearly all actives have a fitted effect of over 75% in size
#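 Quantitative HTS format: methyltransferase activity on a biotin-tagged H3K9 peptide is measured by AlphaScreen, using a rabbit anti-monomethyl-H3K9 antibody with streptavidin donor and anti-IgG acceptor beads. Final levels are 20 nM enzyme, 500 nM peptide, 20 uM SAM; 2 h RT.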
# HP1b binding inh – HP1-beta chromodomain-methylated histone interaction inhibition | P83916 | AlphaScreen HP1-beta / biotin-H3K9me3 peptide binding | Potency, µM (titrated, usually from 114 µM), for the others: at the top dose activity change, negative = inhibition, usual class: inhibitors | actives 0.56% (n = 390,000); note: nearly all actives have a fitted effect of over 70% in size
#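 Compound inhibition of the preformed complex between 50 nM HP1-beta and 50 nM biotinylated H3K9me3 peptide was read by AlphaScreen. Buffer was PBS pH 7.4 with 0.01% Tween-20. Incubations ran 30 min at room temperature, with 10 ug/mL donor/acceptor beads.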
# JMJD2A Tudor – JMJD2A Tudor domain (human) inhibition | O75164 | AlphaScreen JMJD2A-Tudor / H3K4me3 peptide binding | Potency, µM (doses to about 114 µM), without a hit: at the top dose activity change, negative = inhibition, most hits filed as inhibitors | actives 4.4% (n = 390,000); note: % is set by controls: 0 for no effect and ±100 for the full control effect; nearly all actives have a fitted effect of over 50% in size
# L3MBTL1 block – blocks human L3MBTL1; actives 0.66% (n = 230,000); AlphaScreen L3MBTL1–H3K9me1 peptide binding; AID 485360; Potency, µM (titrated, usually from 57.1 µM), for inactives: top-dose activity, negative = inhibition, most hits filed as inhibitors; note: % is set by controls: 0 for no effect and ±100 for the full control effect; nearly all actives have a fitted effect of over 60% in size
#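 First, the protein-peptide complex forms for 30 min at room temperature (L3MBTL1 50 nM, biotinylated H3K9me1 peptide 75 nM). Next, compounds are pin-transferred and incubated 30 min. Finally, AlphaScreen beads are added and read after 30 min.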
# Sfp PPTase inh – Sfp phosphopantetheinyl transferase inhibition | Q9F4F7 | Biochemical Sfp PPTase activity, qHTS | Potency, µM, inactives show largest response in the series, negative = inhibition, most hits filed as inhibitors | actives 3.5% (n = 310,000);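 note: the enzyme is Sfp with the accession as filed and its product quenches rhodamine fluorescence; 0% = enzyme reaction without inhibitor and -100% = no enzyme wells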
#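 Buffer: 50 mM Hepes-Na pH 7.6, 10 mM MgCl2, 0.01% Nonidet P-40, 0.01% BSA. Enzyme 15 nM, pre-exposed to compound 15 min; substrates then added and fluorescence change tracked over 30 min.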
# * hit, by the source's call; ? = inconclusive; . = no result given; ! = not active in a repeat; [ ] = another dose, or the depositor's remark. Calls come from the whole dose curve; as a rule, active = well fitted curve in the direction sought with a large enough effect; inconclusive = small, poorly fitted or top-dose-only effect, or another doubt; inactive = no such curve, though single readings can be large; an effect the other way counts as inactive or inconclusive. Potency is the fitted concentration of half-maximal effect.
SMILES,BAZ2B inh,G9a inh,HP1b binding inh,JMJD2A Tudor,L3MBTL1 block,Sfp PPTase inh
CC(=O)Nc1ccc(NC(=O)COc2ccc(Br)cc2C)cc1,1.4%,11.9%[59 µM],9.6%,-12.5%,-3.5%,-5.6%
COCCn1nnnc1C(c1cccc(OC)c1OC)N1CCN(C(=O)c2ccco2)CC1 (stereo unspecified),-18.2%,50.1µM*,28.9%,-9.6%,.,5.5%
Cc1ccc(/C=C/c2nc3ccccc3[nH]2)o1,-34.0%,11.2µM*,?,50.1µM*,-4.0%,5.01µM*
Cc1ccc2cccc(NC(=O)COc3ccccc3[N+](=O)[O-])c2n1,2.5%,?,36.3%,-14.2%,.,.
Cc1ccc2cccc(NC(=O)c3ccc(-c4ccc(Br)cc4)o3)c2n1,-13.8%,-8.0%[59 µM],23.9%,-9.7%,.,.
CC(C)(O)[C@@H]1CCC[N+]2(C)CCCC[C@H]12 (stereo partly specified),.,.,.,.,.,6.5%
COc1ccc(CCNC(=O)c2cnc3sc(N4CCC(C)CC4)nn3c2=O)cc1OC,3.0%,-1.4%[59 µM],6.1%,-14.6%,.,.
COc1ccc(OC)c(CCNC(=O)c2cc3c(=O)n(C)c4ccccc4c3n2C)c1,?,-37.9%[59 µM],12.3%,-19.2%,.,.
COC(=O)c1cccc(Cn2c(Cl)c(/C=N/NC(=O)c3ccco3)sc2=O)c1,56.2µM*,50.1µM*,36.7%,-17.9%,.,6.2%
CCNc1ncc2nc(-c3cccs3)c(=O)n(CCc3ccccc3)c2n1,.,11.6%[0.501 µM],.,.,.,2.0%
CCOCCc1nn2c(=O)cc(COC(=O)C(CC)c3ccccc3)nc2s1 (stereo unspecified),-4.4%,14.9%[59 µM],40.9%,-5.0%,.,.
O=[N+]([O-])c1cc(Br)c(O)c(C=Nc2ccc(N3CCOCC3)cc2)c1,35.5µM*,35.5µM*,6.8%,-23.6%,-29.3%,-9.1%
CCN(CC)C(=O)Cn1c(=O)n(-c2ccc(Cl)cc2)c(=O)c2c3c(sc21)CCC3,5.0%,-2.2%[59 µM],14.9%,-14.0%,.,.
Cc1cccc(NCc2ccccc2O)c1C,-37.4%,?,0.6%,?,-8.7%,4.5%
Cc1cc(C(=O)CSc2ccc3c(c2)OCCO3)c(C)n1C1CC1,79.4µM*,?,-15.3%,-26.2%,-15.1%,-17.8%
COc1ccc(Nc2nnc(SC(C(=O)Nc3ccc(OC)c(Cl)c3)c3ccccc3)s2)cc1 (stereo unspecified),-14.1%,20µM*,0.8%,-18.5%,-13.4%,-2.9%
CCOC(=O)CSc1nnc([C@H](Cc2ccccc2)NC(=O)OC(C)(C)C)o1,-2.0%,-25.8%[59 µM],55.6%,-3.7%,13.0%,0.0%
O=C(CCCN1C(=O)/C(=C/c2cccc(Br)c2)SC1=S)N1CCOCC1,-22.6%,?,?,?,.,-18.7%
CC(C)c1ccc(C2NC(=O)c3c(sc4c3CCN(C)C4)N2)cc1 (stereo unspecified),-1.6%,?,16.0%,-21.5%,.,.
Cn1nnc(NC(=S)NC(=O)c2cccc3ccccc23)n1,-37.7%,7.94µM*,-17.1%[57 µM],2.82µM*,.,35.5µM*
COc1ccc(N=C(C)C2=C(O)CSC2=O)cc1,0.6%,39.8µM*,2.2%,-15.2%,.,?
O=C(CSc1ccccc1)N1CCN(c2ccccn2)CC1,-15.3%,-20.5%,-6.4%,?,-3.4%,13.3%
Cc1ccc(/C=C/C(=O)Nc2cc(=O)n(C)c(=O)n2C)o1,-5.3%,3.98µM*,-29.5%,?,2.8%,-81.2%
CCOc1ccc(-c2nc3c(c(SCC(=O)N4CCCCC4)n2)Cc2cc(C)ccc2O3)cc1,-22.2%,5.7%[59 µM],11.3%,-13.9%,.,.
S=c1[nH]c(-c2ccccc2)cn1/N=C/c1ccncc1,-21.6%,1.58µM*,-23.9%[57 µM],0.708µM*,-9.3%,79.4µM*
SMILES,BAZ2B inh,G9a inh,HP1b binding inh,JMJD2A Tudor,L3MBTL1 block,Sfp PPTase inh
Cc1ccc(NC(=O)CNc2ccccc2N2CCCC2=O)cc1S(=O)(=O)N1CCOCC1,7.4%,44.7µM*,13.4%,-10.3%,-4.1%,.
c1ccc2c(Cc3c[nH]c4ccccc34)c[nH]c2c1,.,8.91µM*!,.,.,.,-0.4%
Cc1cc[n+](Cc2ccc([N+](=O)[O-])cc2)cc1,-9.1%,44.7µM*,10.8%,-12.0%,16.5%,-3.4%
CCNc1nnc(SCC(=O)c2c(N)n(C3CC3)c(=O)[nH]c2=O)s1,10.9%,-13.8%[12.7 µM],33.3%,-10.8%,7.1%,.
CC(=O)Nc1cccc(NC(C)=O)n1,-1.4%,-12.7%[59 µM],4.5%,-9.3%,1.9%,8.1%
Cc1ccc(S(=O)(=O)N2CCN(S(=O)(=O)c3ccccc3)C2c2ccc(N(C)C)cc2)cc1 (stereo unspecified),?,8.91µM*,-12.9%,?,.,2.3%
COc1ccc(-c2nc3cnc(OC)nc3n(-c3ccc(OC)cc3)c2=O)cc1,.,-4.5%[0.501 µM],.,.,.,-0.1%
COc1ccc(OC)c(/C(C)=N/Nc2ccc(C(=O)O)cc2)c1,-21.6%,14.1µM*,26.9%,-6.9%,-16.0%,-5.4%
Cc1ccc2onc(CC(=O)N3CCN(c4cccc(Cl)c4)CC3)c2c1,?,-44.3%[59 µM],10.7%,-34.9%,.,.
CC1CCC(NC(=O)c2ccc3c(c2)N(Cc2ccccc2F)C(=O)c2ccccc2S3)CC1 (stereo unspecified),-2.7%,-0.9%[59 µM],23.6%,0.3%,.,.
Cc1ccccc1-c1nsc(SCC(=O)NCc2ccc3c(c2)OCO3)n1,-2.8%,35.5µM*,-6.6%,-16.6%,10.3%,-21.2%
N#C/C(=C/c1ccc(N2CCOCC2)o1)c1nc2ccccc2[nH]1,?,8.91µM*,-19.1%,?,-12.8%,20µM*
Cc1ccc(C(=O)Nc2nc(-c3ccccn3)cs2)o1,17.8µM*,?,27.1%,50.1µM*,?,-7.9%
Cc1cccc2sc(NC(=O)C3=NN(c4ccccc4)C(=O)CC3)nc12,-2.7%,50.1µM*,36.3%,-7.0%,-7.3%,-2.4%
COc1ccc(-c2csc(Cc3nnc(N4CCOCC4)n3-c3ccccc3)n2)cc1OC,?,?,11.5%,63.1µM*,.,12.2%
CCOc1ccc(C(=O)OCC(=O)N2CCOCC2)cc1OCC,4.6%,21.6%,-22.3%,-15.0%,.,14.6%
Cc1c(C(=O)Nc2nc(-c3ccc(F)cc3)ns2)oc2ccc(Cl)cc12,-0.2%,?,4.4%,-21.7%,.,.
CCC(=O)Nc1ccc(C)cc1-c1nc2ccccc2n(C(C)C(=O)Nc2ccccc2CC)c1=O (stereo unspecified),-0.1%,?,47.5%,-31.8%,.,.
O=C(/C=C/c1ccco1)N1CCN(S(=O)(=O)c2cccs2)CC1,?,39.8µM*,?,?,?,15.8µM*
CCC1Cc2cc(O)ccc2C2=C1c1ccc(O)cc1CC2CC (stereo unspecified),.,.,.,.,.,4.7%
Cc1ccc(CNS(=O)(=O)c2ccc(C(F)(F)F)cc2)n1C,?,44.7µM*,23.1%,-27.2%,-5.5%,14.1%
Cc1ccc(CSc2ccc3nnc(CCNS(=O)(=O)c4ccc(C)cc4)n3n2)cc1,?,-27.8%[59 µM],-10.9%,-25.6%,.,.
